Source: PubChem BioAssay (National Center for Advancing Translational Sciences (NCATS))
NPC1 prom act: activates the NPC1 promoter; Potency, µM (series often up to 9.22 µM), for the others: at the highest dose activation, usual class: activators; 2.4% of 320,000 active; Huh7 NPC1 promoter luciferase reporter, 24 h; AID 485313; further: % of control where 0% means no effect; nearly all actives have a fitted effect of over 60% in size
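Readout is luciferase luminescence, reflecting NPC1 promoter activation in stably transfected Huh7 cells after 24 h compound exposure at 37 °C in reduced-serum medium with 10% FBS.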
SMN2 splice up: SMN2 splice variant enhancement | HEK293 SMN2-luciferase splicing reporter, luminescence, 30-36 h | 2.8% of 210,000 active | AID 1458 | Potency, µM (top dose mostly 46.1 µM), inactives show top-dose activity change, positive = activation, hits mostly activators; further: % of control where 0% means no effect; nearly all actives have a fitted effect of over 55% in size
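HEK293 cells carry an SMN2 […]–luciferase reporter in which exon 7 inclusion puts luciferase in frame. Cells were plated 10-12 h before compound addition, then incubated 30-36 h at 37C. ONE-Glo luminescence was read; sodium butyrate at 4.5 mM final served as control.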
ELG1 genotox: genotoxicity induction in ELG1-luciferase HEK293T cells | Potency, µM (highest dose often 46 µM), for the others: at the highest dose activity change, positive = activation, actives largely listed as activators | AID 504466 | HEK293T ELG1-luciferase reporter, luminescence, 16 h | 1.3% of 330,000 active; further: % of control where 0% means no effect; nearly all actives have a fitted effect of over 60% in size
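Genotoxicity was scored as increased ELG1-luciferase reporter signal, measured by ONE-Glo luminescence (30 min, room temperature). Compound or vehicle exposure of the HEK293T reporter cells lasted 16 hr at 37°C.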
Rab9 promoter act: Rab9 promoter activation; 2.8% of 320,000 active; Potency, µM (titrated, usually from 9.22 µM), for inactives: at the top dose activation, negative = inhibition, usual class: activators; Huh7 Rab9 promoter-luciferase reporter, luminescence, 24 h; further: % of control where 0% means no effect; nearly all actives have a fitted effect of over 60% in size
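Rab9 promoter-driven luciferase in stably transfected Huh7 cells; 1500 cells/well rested 2 h, exposed to compound in DMSO for 24 h at 37 °C, 5% CO2. Luminescence read 10 min after adding luciferase reagent at ambient temperature.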
FLuc modulator: firefly luciferase modulation, counter-screen for miR-21 project. AID 588342. purified FLuc, Km substrates, luminescence inhibition. Potency, µM (titrated, usually from 57.5 µM), for the others: at the highest dose activity change, negative = inhibition, most hits filed as inhibitors. 6.9% of 360,000 active. P08659;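 further: plate controls were vehicle for no effect and reference inhibitor for full effect; nearly all actives have a fitted effect of over 55% in size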
Target sequence (P08659 whole entry, looked up): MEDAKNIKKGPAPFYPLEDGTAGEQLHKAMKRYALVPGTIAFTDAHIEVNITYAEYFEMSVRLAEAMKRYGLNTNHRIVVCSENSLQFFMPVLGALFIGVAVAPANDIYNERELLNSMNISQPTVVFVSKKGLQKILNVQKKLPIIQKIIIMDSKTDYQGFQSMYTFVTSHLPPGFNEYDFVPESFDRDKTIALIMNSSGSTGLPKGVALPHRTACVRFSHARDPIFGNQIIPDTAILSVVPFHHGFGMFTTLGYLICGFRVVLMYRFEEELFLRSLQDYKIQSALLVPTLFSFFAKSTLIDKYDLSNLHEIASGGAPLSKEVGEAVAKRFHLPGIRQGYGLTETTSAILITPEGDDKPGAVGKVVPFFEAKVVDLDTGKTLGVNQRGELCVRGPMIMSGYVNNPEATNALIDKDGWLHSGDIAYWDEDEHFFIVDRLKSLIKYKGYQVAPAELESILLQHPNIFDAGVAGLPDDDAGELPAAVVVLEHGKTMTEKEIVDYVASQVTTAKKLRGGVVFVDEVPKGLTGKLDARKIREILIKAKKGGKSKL
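Purified P. pyralis luciferase (10nM final) with 10uM D-luciferin and 10uM ATP (Km levels) in 50mM Tris acetate pH 7.5, 10mM Mg acetate, 0.01% Tween-20, 0.05% BSA; qHTS 6-point titration, ~60 µM downward; luminescence read.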
p53 reactivation: restores transcriptional activity of mutant p53; H1299 p53-A138V BP100-luciferase reporter, luminescence, 24 h; Potency, µM (top dose mostly 92.2 µM), without a hit: at the top dose activity change, positive = activation, hits mostly activators; 0.063% of 320,000 active; AID 504706; further: % of control where 0% means no effect; nearly all actives have a fitted effect of over 45% in size
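H1299 (p53-null), stable ts p53-A138V + BP100-Luc; 1000 cells/well, Opti-MEM/10% FBS; cpd 4 pt, 1:5; 24 h, 37 deg C, 5% CO2; detection reagent 10 min RT; luminescence.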
An asterisk follows results filed as active; ? = inconclusive; / = no result given; [ ] = dose if it differs, or a comment. Shown are actives, neighbours in structure and some others; about 7.4% of the full set was active somewhere. The call rests on the fitted dose curve; in most records, active means well fitted curve in the direction sought with a large enough effect; inconclusive means small, poorly fitted or top-dose-only effect, or another doubt; inactive means no such curve, though single readings can be large; an effect the other way counts as inactive or inconclusive. Potency means the concentration at half of the fitted maximal effect.

SMILES | NPC1 prom act | SMN2 splice up | ELG1 genotox | Rab9 promoter act | FLuc modulator | p53 reactivation
COc1cc(NC(=O)C[n+]2ccc(C(=O)c3ccccc3)cc2)cc(OC)c1 | / | / | 0.7% | / | / | 2.7%
O=C(N/N=C/C(Br)=C\c1ccccc1)c1n[nH]c2c1CCC2 | ? | 12.6µM* | 2.31µM* | 19.9% | 2.39µM* | ?
O=C(O)CSc1n[nH]c(=O)[nH]c1=O | / | -8.7%[9.22 µM] | / | / | / | /
Cc1cc(NC(=O)c2cccc(F)c2)no1 | 25.8% | 13.9% | ? | 26.2% | ? | 18.9%
CCOC(=O)c1ccccc1NC(=O)Cn1c(=O)n(-c2cccc(C)c2)c(=O)c2c1c1cc(C)ccc1n2C | / | -3.1% | / | / | -13.4% | /
Cc1[nH]n(-c2cccc(Cl)c2)c(=O)c1C=NCC(C)C | 3.16µM* | 12.6µM* | 20.6µM* | 2.82µM* | 23.9µM* | 9.3%
O=C(O)C1=C(C(=O)Nc2ccc(F)c(Cl)c2)CCCC1 | -1.2% | 13.5% | -0.3% | 0.3% | -0.2% | 4.8%
Cc1nnc(NC(=O)C2CSC3(C)CCC(=O)N23)s1 (stereo not given) | -0.5% | / | -1.8% | 2.6% | 3.1% | 6.8%
CCn1nnnc1SCC(=O)Nc1ccc2c(c1)OCCO2 | 2.82µM* | 11.2µM* | ? | ? | 15.1µM* | 10µM*
O=C(/C=C/c1cn(-c2ccccc2)nc1-c1cccnc1)N1CCCC1 | -2.5% | -12.5% | -13.2% | -2.1% | ? | -3.9%
CN(C)CCNc1ncnc2c1cnn2-c1ccc(Cl)cc1 | 15.7% | 26.1% | 20.6µM* | ? | 7.57µM* | -6.3%
Cc1nc2ccc(NC(=O)N3CCCCC3)cc2nc1C | 7.3% | 3.2% | 2.5% | ? | -15.1% | 21.0%
Cc1ccc(N=Nc2c(O)[nH]c3ccc(F)cc23)cc1 | 3.16µM* | / | ? | 2.82µM* | ? | 23.5%
COC(=O)/C(=C/c1ccc(OC)cc1)NC(=O)c1ccco1 | -1.5% | -5.7% | -0.1% | 1.4% | -1.5% | -10.1%
COc1ccc(NC(=O)c2c(C)oc3ccc(O)c(CN4CCCCCC4)c23)cc1Cl | / | -11.8% | / | / | -8.7% | /
CCN=c1scc(-c2ccc(F)cc2)n1/N=C/c1ccccn1 | 2.51µM* | 12.6µM* | 10.3µM* | 3.16µM* | 9.53µM* | 4.1%
COc1cccc(CNc2sc3c(c2C(=O)Nc2ccc(OC)cc2OC)CCC3)c1 | / | / | / | / | -17.1% | /
CCCCN(CC)Cc1ccc(CNS(=O)(=O)c2cc3c(cc2Cl)NC(=O)CO3)o1 | / | / | / | / | -4.8% | /
CC(=O)c1ccc(OCc2cc(C(=O)N(C)CCOc3ccc(C)cc3)no2)cc1 | 2.51µM* | / | 2.91µM* | 3.98µM* | 9.53µM* | 5.5%
COc1cc(/C=C/C(=O)c2ccc(C)cc2)ccc1OCC#N | -3.7% | -111.6% | -12.7% | -3.6% | 16.9µM* | -28.0%
O=C(NCc1cccnc1)c1ccc(COc2ccc3c(c2)CCC3)o1 | 4.1% | -52.3% | -8.0% | -1.2% | ? | -9.4%
CC1Oc2ccccc2C=C1/C=N/Nc1ccc(C(=O)O)cc1 (stereo not given) | ? | / | 1.16µM* | ? | 0.536µM* | 4.7%
N#Cc1cccc(NC(=O)N2CCCC3(CCN(C(=O)c4cc(C(F)(F)F)cc(C(F)(F)F)c4)CC3)C2)c1 | / | -4.8% | / | / | / | /
COc1ccccc1OCC(=O)NCC(c1ccc(Cl)cc1)N1CCCCC1 (stereo not given) | / | / | / | / | -8.6% | /
Cc1nc2scc(-c3ccccc3)c2c(=O)n1N=C1C=CC(=O)C=C1 | 23.4% | / | ? | ? | 19µM* | -1.7%
Cc1cccc(NC(=O)CCNC(=O)c2ccc(Br)cc2)c1 | 27.1% | / | ? | ? | 13.5µM* | 11.7%
CCOc1ccc(C(=O)Nc2nnc(SCc3cc(=O)c4cc(C)ccc4[nH]3)s2)cc1 | / | / | / | / | -5.0% | /
Cc1ccccc1Nc1cc(C(=O)NCc2cccs2)c2ccccc2n1 | / | 1.3% | / | / | ? | /
CC1(C)S[C@@H]2[C@H](NC(=O)[C@@H](N)c3ccc(O)cc3)C(=O)N2[C@H]1C(=O)O | / | -6.4%[20.6 µM] | / | / | / | /
